Assay outcomes as filed in PubChem.
Only some compounds are listed: those with a hit (about 6.5% of all), similar ones and a draw of the others.
Marburg entry inh: inhibitors of Marburg virus binding or cell entry | AID 540276 | Potency, µM (titrated, usually from 37.8 µM), inactives show at the highest dose activity change, negative = inhibition, actives largely listed as inhibitors | Marburg virus pseudotyped entry inhibition, cell reporter | actives 1.8% (n = 300,000); calls by dose curve; tested in HEK293 cells; also: potency is read from the fitted curve at half-maximal effect
VACV Venus inh: vaccinia inhibition (Venus reporter); Vaccinia virus Venus reporter expression, fluorescence; Potency, µM (top dose mostly 36.5 µM), without a hit: top-dose activity change, negative = inhibition, hits mostly inhibitors; actives 0.46% (n = 330,000); calls by dose curve; tested in A549 cells; also: potency is read from the fitted curve at half-maximal effect; nearly all actives have a fitted effect of over 30% in size
HCMV antiviral: inhibitors of human cytomegalovirus; HFF cells, HCMV-luciferase reporter, 72 h; hits give low values; activity change, negative = inhibition, % at 57.5 µM; actives 4.5% (n = 410,000); in the data active = activity change below about -60%; inconclusive = no clear call, values can overlap the other calls; inactive = above about -39%
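Human foreskin fibroblasts infected with luciferase-reporter HCMV at MOI 1 PFU/cell, compounds at two doses. Luciferase measured 72 h post infection; normalized to buffer-only basal and Salinomycin (10uM) controls.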
Lassa entry inh: blocks Lassa virus binding to or entry into cells. Potency, µM (series often up to 37.9 µM), for inactives: top-dose activity change, negative = inhibition, hits mostly inhibitors. Lassa virus pseudotype entry inhibition, cell reporter. actives 1.2% (n = 300,000); calls by dose curve; tested in HEK293 cells; also: potency is read from the fitted curve at half-maximal effect; nearly all actives have a fitted effect of over 50% in size
FMDV antiviral: foot and mouth disease virus antiviral activity. actives 1.2% (n = 410,000). FMDV antiviral cell-based qHTS. Potency, µM (titrated, usually from 57.9 µM), inactives show top-dose activity change, negative = inhibition, hits mostly inhibitors; calls by dose curve; tested in HEK293T cells; also: read-out not given here; potency is read from the fitted curve at half-maximal effect; nearly all actives have a fitted effect of over 45% in size
VACV mCherry inh: inhibitors of vaccinia virus infection (mCherry reporter signal); Vaccinia virus mCherry reporter infection, fluorescence; AID 720579; actives 0.63% (n = 310,000); Potency, µM (highest dose often 36.5 µM), for the others: at the highest dose activity change, negative = inhibition, most hits filed as inhibitors; calls by dose curve; tested in A549 cells; also: potency is read from the fitted curve at half-maximal effect; nearly all actives have a fitted effect of over 35% in size
Active calls of the source: *; ! = not confirmed by another sample; [ ] = dose if it differs, or a comment. % is scaled to controls: 0 for no effect and ±100 for the full control effect.

O=C(CCS(=O)(=O)c1ccc(F)cc1)Nc1nc(-c2ccccn2)cs1 was read as HCMV antiviral -106* and FMDV antiviral inconclusive.
`COC(C)(C)CCCC(C)C/C=C/C(C)=C/C(=O)O` (stereo not given) gave VACV Venus inh -1%, FMDV antiviral -18% and VACV mCherry inh inactive.
Screening CS(=O)(=O)N1CCN(c2ccccc2NC(=O)c2ccc([N+](=O)[O-])o2)CC1 returned Marburg entry inh inconclusive, VACV Venus inh -6%, HCMV antiviral -83*, Lassa entry inh inconclusive, FMDV antiviral inconclusive and VACV mCherry inh -7%.
Screening N#Cc1ccc(CN2CC[C@@]3(CCCN(C(=O)c4ccco4)C3)C2)cc1 returned FMDV antiviral -4%.
`CCCCOc1cccc(-c2nnc(NC(=O)CSc3ccc(C)cc3)s2)c1` gave Marburg entry inh 2%, VACV Venus inh -4%, HCMV antiviral -86*, Lassa entry inh 0.32µM*, FMDV antiviral -11% and VACV mCherry inh -13%.
`CCC/C(=N/NC(=O)c1nnn(-c2nonc2N)c1CN1CCCCC1)c1ccccc1` gave VACV Venus inh 86%, HCMV antiviral -37, FMDV antiviral -17% and VACV mCherry inh 74%.
Screening CNC(=O)COC(=O)c1ccc(NC(=O)CC#N)cc1 returned Marburg entry inh -4%, VACV Venus inh -10%, HCMV antiviral -101*, Lassa entry inh inconclusive, FMDV antiviral 7% and VACV mCherry inh inactive.
For O=C(Nc1ccc(S(=O)(=O)N(Cc2ccccc2)c2ccccc2)cc1)c1ccc([N+](=O)[O-])cc1 the results were Marburg entry inh -1%[46.1 µM], VACV Venus inh -29%, HCMV antiviral 14, Lassa entry inh 1%[46.1 µM], FMDV antiviral inconclusive and VACV mCherry inh inconclusive.
`Nc1ccc2nc(-c3ccc(Cl)cc3)[nH]c2c1` gave VACV Venus inh inconclusive, HCMV antiviral 217, FMDV antiviral -10% and VACV mCherry inh inconclusive.
`NC(=O)NC(=O)COC(=O)/C=C/c1cccc(Br)c1` gave VACV Venus inh -15%, HCMV antiviral 46, FMDV antiviral -8% and VACV mCherry inh inactive.
For CCN(CC)c1ccc(C2Nc3cccc4cccc(c34)N2)cc1 the results were Marburg entry inh 4%[46.1 µM], VACV Venus inh -13%, HCMV antiviral 11, Lassa entry inh 4%[46.1 µM], FMDV antiviral 12% and VACV mCherry inh inactive.
For COC(=O)N=Nc1c(O)[nH]c2ccc(Br)cc12 the results were Marburg entry inh -14%, VACV Venus inh -10%, HCMV antiviral -23, Lassa entry inh -9%, FMDV antiviral 0% and VACV mCherry inh -28%.
Cc1ccc(Cn2nnc3c(=O)n(CC(=O)N4CCN(c5ccccc5)CC4)cnc32)cc1 was read as Marburg entry inh -1%, VACV Venus inh -15%, HCMV antiviral -65*, Lassa entry inh -2% and VACV mCherry inh -8%.
Screening CCOc1cc(S(=O)(=O)NCc2ccncc2)ccc1Cl returned Marburg entry inh inconclusive, VACV Venus inh -18%, HCMV antiviral -84*, Lassa entry inh inconclusive, FMDV antiviral -10% and VACV mCherry inh inactive.
COc1ccc(Nc2nc(-c3ccccc3)c3cc(Br)ccc3n2)cc1 was read as VACV Venus inh -12%, HCMV antiviral -61*, Lassa entry inh -23%[46.1 µM], FMDV antiviral 7% and VACV mCherry inh -13%.
`CCC1CN(C(=O)N2CCC(C(=O)NCCC3=CCCCC3)CC2)c2cc(C)ccc2O1` (stereo not given) gave VACV Venus inh -6%, HCMV antiviral 129, Lassa entry inh -20%[46.1 µM], FMDV antiviral inconclusive and VACV mCherry inh 15%.
For CC1(C)Cc2c(C#N)c(N3CCN(C(=O)c4ccco4)CC3)nc(Cc3ccccc3)c2CO1 the results were Marburg entry inh inconclusive, VACV Venus inh -13%, HCMV antiviral -36, Lassa entry inh -30%, FMDV antiviral 40µM* and VACV mCherry inh inactive.
For COc1ccc(N2CC(O)=C(c3nc(-c4ccc(Br)cc4)cs3)C2=N)cc1 the results were VACV Venus inh -14%, HCMV antiviral -67*, FMDV antiviral 5% and VACV mCherry inh -15%.
For C/C(=N\NC(=O)CCCNc1ccc(C)cc1)c1ccccn1 the results were Marburg entry inh 6.5µM*, VACV Venus inh inconclusive, HCMV antiviral -67*, Lassa entry inh -20%, FMDV antiviral -28% and VACV mCherry inh 11µM*.
Screening C/C=C(/C(=C/C)c1ccc(O)cc1)c1ccc(O)cc1 returned Marburg entry inh -30%, VACV Venus inh -21%, HCMV antiviral -24, Lassa entry inh 26µM*, FMDV antiviral inconclusive and VACV mCherry inh -1%.
`CC(=O)N1CCC[C@H]1C(=O)NCC1Cc2cc(C)cc(-c3ccc(Cl)cc3)c2O1` (stereo not given in full) gave VACV Venus inh -10%, FMDV antiviral -4% and VACV mCherry inh -17%.
NCCCN(Cc1ccccc1)c1ccc(Br)cn1 was read as VACV Venus inh -6% and VACV mCherry inh inactive.
For NC(=S)N/N=C/c1ccccc1[N+](=O)[O-] the results were Marburg entry inh -3%[46.1 µM], VACV Venus inh 2.2µM*, HCMV antiviral -37, Lassa entry inh -12%, FMDV antiviral -4% and VACV mCherry inh 2µM*.
For COc1ccc(C(=O)CN2C(=O)c3ccccc3S2(=O)=O)cc1 the results were Marburg entry inh inconclusive, VACV Venus inh -14%, HCMV antiviral -92*, Lassa entry inh inconclusive, FMDV antiviral 5.6µM* and VACV mCherry inh -2%.
Screening N#CC1=C(N)Oc2cc(N)ccc2C1c1ccc(F)cc1 (stereo not given) returned Marburg entry inh inconclusive, HCMV antiviral -27, Lassa entry inh -27% and FMDV antiviral -10%.
`CC(C)(C)OC(=O)CNC(=O)c1[nH]cnc1C(=O)NCCCCCNC(=O)OC(C)(C)C` gave VACV Venus inh -29%, HCMV antiviral -5, FMDV antiviral 16µM* and VACV mCherry inh inconclusive.
`O=C(O)CC/C=C\CC[C@H]1[C@@H](N2CCCCC2)[C@@H](O)C[C@@H]1OCc1ccc(-c2ccccc2)cc1` gave FMDV antiviral -8%.
Screening CCc1ccc(OCC(=O)NC(NC(=S)Nc2ccccc2OC)C(Cl)(Cl)Cl)cc1 (stereo not given) returned Marburg entry inh -14%, VACV Venus inh -25%, HCMV antiviral -72*, Lassa entry inh -28%, FMDV antiviral -10% and VACV mCherry inh inconclusive.
Screening O=C(NCc1ccccn1)C1CCN(S(=O)(=O)c2cc(Cl)ccc2Cl)CC1 returned Marburg entry inh 16%, VACV Venus inh -7%, HCMV antiviral -62*, Lassa entry inh -21%, FMDV antiviral -11% and VACV mCherry inh -18%.
